# Measurements published in PubChem BioAssay (NCI).
# This is part of a sample that, as a whole, favours compounds with a hit. Of some 79,000 tested, about 15% had one in any assay. Unmarked numbers belong to inactive results. Activity calls are given as the source filed them. Rule as the data show it: active = growth inhibition above about 70%; inactive = the rest.
# How the values were obtained:
# [1] = NCI Yeast Anticancer Drug Screen. Data for the rad50 strain (AID 155);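 also: 0% = growth of vehicle-only cultures of the same strain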; details: S. cerevisiae rad50 strain growth inhibition, hits give high values
# Procedure, shortened: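 Readout: growth inhibition relative to vehicle-treated cultures. Compound exposure was carried out in a genetically defined yeast strain deficient in DNA damage repair.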
# [2] = NCI Yeast Anticancer Drug Screen. Data for the mec2-1 strain (AID 157); details: S. cerevisiae mec2-1 strain, hits give high values
# Procedure, shortened: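 Cells of the genetically defined mec2-1 yeast strain are incubated with test compound. Inhibition of growth is calculated against vehicle-treated controls.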
# [3] = NCI Yeast Anticancer Drug Screen. Data for the sgs1 mgt1 strain (AID 161);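 also: 0% = growth of cultures given vehicle only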; details: S. cerevisiae sgs1 mgt1 strain, hits give high values
# Procedure, shortened: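 Genetically altered yeast, compound exposure, growth inhibition relative to vehicle.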
# [4] = NCI Yeast Anticancer Drug Screen. Data for the cln2 rad14 strain (AID 165);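 also: 0% = growth equal to vehicle treated cultures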; details: S. cerevisiae cln2 rad14 strain, hits give high values
# Procedure, shortened: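 The screen exposed genetically defined yeast (cln2 rad14) to test compounds and scored growth inhibition relative to vehicle-treated controls.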
# [5] = NCI Yeast Anticancer Drug Screen. Data for the bub3 strain (AID 167); details: S. cerevisiae bub3 mutant strain, hits give high values
# Procedure, shortened: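 Readout: yeast growth inhibition, expressed relative to vehicle-only wells. The test organism is a mutant strain from a panel with lesions in DNA repair or checkpoint genes.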
# [6] = NCI Yeast Anticancer Drug Screen. Data for the mlh1 rad18 strain (AID 175); details: S. cerevisiae mlh1 rad18 strain growth inhibition, hits give high values
# Procedure, shortened: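 Compound-treated yeast growth, normalised to vehicle controls. Strain bears defined DNA repair mutations.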
# [7] = at 5.0 µM (retest, dose inferred, filed as 0.5)
# [8] = at 50.0 µM (retest, dose inferred, filed as 5.0)
Structure (SMILES),"growth inhibition [1, 7]","growth inhibition [1, 8]",growth inhibition ([1]; at 50.0 µM),"growth inhibition [2, 7]","growth inhibition [2, 8]",growth inhibition ([2]; at 50.0 µM),"growth inhibition [3, 7]","growth inhibition [3, 8]",growth inhibition ([3]; at 50.0 µM),"growth inhibition [4, 7]","growth inhibition [4, 8]",growth inhibition ([4]; at 50.0 µM),"growth inhibition [5, 7]","growth inhibition [5, 8]",growth inhibition ([5]; at 50.0 µM),"growth inhibition [6, 7]","growth inhibition [6, 8]",growth inhibition ([6]; at 50.0 µM)
N#CCc1cccc2ccccc12,3%,6%,13.7%,1%,10%,-16.8%,0%,4%,-14.2%,-2%,3%,-17.1%,0%,-4%,-9.9%,5%,10%,5%
CC(C)=CCCC(C)C1=C(O)C(=O)C(C)=CC1=O (stereo not given),25%,97% (active),88.8% (active),19%,98% (active),93.3% (active),15%,99% (active),90.8% (active),24%,86% (active),70%,19%,99% (active),90.6% (active),25%,98% (active),87% (active)
OC(c1cc2ccc(C(F)(F)F)cc2c2cc(C(F)(F)F)ccc12)C1CCCCN1 (stereo not given),85% (active),98% (active),89.6% (active),77% (active),98% (active),92% (active),96% (active),98% (active),88.9% (active),44%,97% (active),88.2% (active),91% (active),99% (active),85.5% (active),97% (active),97% (active),85.7% (active)
S=c1[nH]c2cc(Cl)ccc2s1,-21%,64%,25.2%,-4%,90% (active),42.2%,-6%,95% (active),74.6% (active),-8%,93% (active),-2.15%,-28%,16%,-4.3%,-12%,45%,42.9%
Cc1onc(-c2ccccc2)c1C(=O)N/N=C/c1cc(Cl)cc(Cl)c1O,92% (active),95% (active),80.6% (active),96% (active),96% (active),88.5% (active),93% (active),98% (active),90.8% (active),87% (active),96% (active),84.5% (active),94% (active),63%,87.8% (active),96% (active),94% (active),85.2% (active)
C/C(=N\NC(=S)N1CC2CCC(CC2)C1)c1ccccn1,33%,65%,86.7% (active),13%,73% (active),89.7% (active),26%,76% (active),88.8% (active),23%,81% (active),79.1% (active),21%,80% (active),88.7% (active),25%,68%,92.3% (active)
Nc1cc(-c2ccccc2)ccc1O,5%,63%,98.7% (active),-2%,80% (active),97.9% (active),5%,37%,93.6% (active),-3%,6%,79.1% (active),0%,29%,99.1% (active),8%,89% (active),99.5% (active)
Cc1oc2c(C)c3oc(=O)cc(C)c3cc2c1CCl,27%,94% (active),54.4%,32%,97% (active),75.5% (active),27%,95% (active),87% (active),19%,89% (active),67.5%,41%,97% (active),84.1% (active),47%,96% (active),90.7% (active)
Cc1cc(O)c2c(c1)C(=O)C(c1c(C)cc3c(c1O)C(=O)C1OC1C3=O)=CC2=O (stereo not given),98% (active),96% (active),76.8% (active),99% (active),96% (active),76.2% (active),99% (active),95% (active),89.7% (active),98% (active),95% (active),79.3% (active),99% (active),95% (active),79.2% (active),98% (active),97% (active),87.8% (active)
O=C1CSC(=S)N1Cc1cccnc1,1%,19%,45.4%,4%,47%,34%,6%,24%,42.9%,32%,33%,1.95%,-22%,48%,61.8%,-4%,72% (active),54.9%
O=C(CCl)N1c2ccccc2Sc2c1ccc1ccccc21,25%,90% (active),82.7% (active),39%,90% (active),63.9%,47%,94% (active),90.6% (active),20%,69%,19.8%,56%,91% (active),72.2% (active),46%,90% (active),83.4% (active)
O=C(c1ccccc1)C(Br)[N+](=O)[O-] (stereo not given),99% (active),99% (active),99.7% (active),99% (active),99% (active),99.7% (active),99% (active),100% (active),99.7% (active),93% (active),99% (active),99.7% (active),100% (active),100% (active),99.8% (active),99% (active),99% (active),99.7% (active)
Cc1nnc(N/N=C/c2ccc([N+](=O)[O-])o2)[nH]c1=O,-5%,36%,59.1%,6%,68%,65.2%,-2%,75% (active),47.5%,6%,42%,85.2% (active),-9%,62%,81% (active),8%,80% (active),71% (active)
CN(C)CC(C)(CN(C)C)C(=O)/C=C/c1c(Cl)cccc1Cl,5%,84% (active),85% (active),-2%,73% (active),93.7% (active),1%,93% (active),77.4% (active),3%,56%,18.9%,4%,87% (active),81% (active),7%,93% (active),91.5% (active)
CC/C(=C(/CC)c1ccc(O)cc1)c1ccc(O)cc1,16%,99% (active),99% (active),6%,99% (active),98.8% (active),5%,100% (active),99.1% (active),39%,99% (active),98% (active),22%,63%,99.5% (active),13%,97% (active),99.2% (active)
Nc1cccc2cccc([N+](=O)[O-])c12,-142%,-39%,10.8%,-47%,-40%,11.4%,-52%,1%,16%,-63%,-10%,62%,-74%,-86%,-19.9%,-130%,-68%,21.4%
CC(C)(C)c1ccc(O)c(Br)c1,0%,-4%,90.9% (active),-38%,5%,79.8% (active),0%,2%,83.8% (active),1%,-4%,35.5%,31%,-4%,42.6%,1%,8%,86.8% (active)
CN(C)CCSC1=Nc2ccc(Cl)cc2C(c2ccccc2Cl)N(C)C1 (stereo not given),8%,80% (active),96.7% (active),3%,47%,95.7% (active),3%,78% (active),88.3% (active),4%,27%,80.2% (active),0%,82% (active),97% (active),10%,84% (active),95.8% (active)
CCCCCCCCCCCC1N=C(N)N=C(N)N1c1cccc(Br)c1 (stereo not given),99% (active),97% (active),97.5% (active),100% (active),97% (active),97.7% (active),98% (active),98% (active),99.2% (active),99% (active),96% (active),96.2% (active),99% (active),98% (active),97% (active),99% (active),97% (active),98.3% (active)
CC(C)(C)c1ccc(CCO)cc1,-10%,7%,33.5%,-2%,-4%,5.35%,-3%,-5%,12.2%,-2%,-4%,-8.05%,0%,6%,-4.15%,-5%,2%,19.9%
